A short description of assay [1]: BSK_BT_PBMCCytotoxicity: PBMC Cytotoxicity Assessment in the BioMAP Diversity Plus: BT Assay (AID 2284225).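 Note: PBMC viability measured by Alamar Blue dye reduction fluorescence.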 The settings on record: primary human B cells with PBMC. Put shortly: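 Primary human co-culture of B cells and PBMC, pre-dosed 1 h then activated with SEB and TSST-1. Cytotoxicity is taken from Alamar Blue dye reduction, added for 6 h at the end of a 90 h incubation.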

Read-out in assay [2]: Secreted IgG (sIgG), gene 3500
In words: BSK_BT_sIgG: BioMAP Diversity Plus: BT Assay for Secreted IgG (sIgG) Biomarker Activity (AID 2284226). As to conditions: primary human B cells with PBMC. The method, boiled down: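 In this multiplexed co-culture system, ELISA quantifies sIgG 24 h post-treatment. Endpoint analysis uses positive fitting direction, DMSO negative control.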

Read-out in assay [3]: Interleukin 6 (IL6), IL6 (gene 3569)
In words: BSK_BT_xIL6: BioMAP Diversity Plus: BT Assay for Interleukin 6 (IL6) Biomarker Activity (AID 2284228). The settings on record: primary human B cells with PBMC. The method, boiled down: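 IL-6 secretion measured (Luminex xMAP) in human primary B cell + PBMC co-culture at 24 h of chemical exposure; DMSO served as negative control and activity baseline, with curves fitted for increase.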

Read-out in assay [4]: Interleukin 17A (IL17A), IL17A (gene 3605)
In words: BSK_BT_xIL17A: BioMAP Diversity Plus: BT Assay for Interleukin 17A (IL17A) Biomarker Activity (AID 2284229). As to conditions: primary human B cells with PBMC. Put shortly: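 Human primary B cells plus PBMC, treated 24 h with chemicals; supernatant IL-17A quantified on Luminex xMAP beads. Gain of signal over DMSO control scored as activity.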

A short description of assay [5]: IUF_NPC1a_proliferation_area_72hr: Leibniz Research Institute for Environmental Medicine (IUF) 72-hour Neural Progenitor Cell Proliferation Area Assay (NPC1a) (AID 2284208). Put shortly: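 Measured in 3D suspension: each well held one primary hNPC sphere grown with EGF and FGF at pH 7.2-7.6. Compound stayed on for 72 h, then area was imaged; spheres lacking growth factors defined reduced proliferation.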

The nature of assay [6]: IUF_NPC1_viability_72hr: Viability Assessment at 72 hours in the Leibniz Research Institute for Environmental Medicine (IUF) Neural Progenitor Cell Proliferation Assay (NPC1) (AID 2284209). The method, boiled down:
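Three-day continuous exposure of human neural progenitor spheres under EGF/FGF-driven proliferation; cell viability scored by alamar blue signal versus DMSO.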

The nature of assay [7]: CCTE_Mundy_HCI_Cortical_Synap_Neur_Matur_NeuriteSpotCountPerNeuriteLength: CCTE's Synaptogenesis and Neurite Maturation Assay in rat cortical cells for Neurite Spot Count per Neurite Length, Mundy Lab (AID 2284210). The method, boiled down:
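Read-out: synaptophysin puncta counted along MAP2-stained neurites, normalised to neurite length, by automated high-content imaging. Rat cortical cells; AraC DIV 5; chemical dosing DIV 7; termination DIV 12. DMSO baseline.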

Assay [8] in a line: CCTE_Mundy_HCI_Cortical_Synap_Neur_Matur_BPCount: CCTE's Synaptogenesis and Neurite Maturation Assay in rat cortical cells for Branch Point Count, Mundy Lab (AID 2284211). The method, boiled down: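 In this multiplexed morphology assay, cortical cells from rat receive chemicals at DIV 7 and are fixed at DIV 12, then immunostained and imaged; branch points are counted, with DMSO as baseline.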

Assay [9] in a line: CCTE_Mundy_HCI_Cortical_NOG_NeuriteCount: CCTE's Neurite Outgrowth Assay in rat cortical cells for Neurite Count, Mundy Lab (AID 2284212).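 Note: cells fixed about two days after chemical exposure began.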 The method, boiled down: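 Rat cortical primary cells; compound added 2 h post-plating, 1/10 dilution of working solution. Anti-betaIII-tubulin/AF488 ICC; ArrayScan neurite count vs DMSO.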
Assay [10] can be described thus: CCTE_Mundy_HCI_Cortical_NOG_NeuriteLength: CCTE's Neurite Outgrowth Assay in rat cortical cells for Neurite Length, Mundy Lab (AID 2284213).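 For AC50: neurites imaged about 48 to 50 h after chemical exposure began.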 Put shortly:
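First, rat primary cortical cells were plated and, 2 h later, given test chemical as a 1/10 dilution. Finally, βIII-tubulin immunostaining enabled automated imaging of neurite length.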

A short description of assay [11]: CCTE_Mundy_HCI_Cortical_Synap_Neur_Matur_NeuriteLength: CCTE's Synaptogenesis and Neurite Maturation Assay in rat cortical cells for Neurite Length, Mundy Lab (AID 2284214). Put shortly: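 DMSO-normalised neurite length, from high-content imaging of anti-MAP2-stained rat cortical cells fixed at DIV 12. Glia were suppressed with AraC (DIV 5) before chemical exposure from DIV 7.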

Assay [12] can be described thus: CCTE_Mundy_HCI_Cortical_Synap_Neur_Matur_NeuriteSpotCountPerNeuron: CCTE's Synaptogenesis and Neurite Maturation Assay in rat cortical cells for Neurite Spot Count per Neuron Count, Mundy Lab (AID 2284215). The method, boiled down:
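Developing rat cortical neurons, with glia suppressed by AraC, are exposed to chemicals from DIV 7 to DIV 12. Automated fluorescence imaging of MAP2-labelled neurites and synaptophysin puncta yields a count per neuron, normalised against DMSO wells.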

The nature of assay [13]: CCTE_Mundy_HCI_Cortical_Synap_Neur_Matur_SynapseCount: CCTE's Synaptogenesis and Neurite Maturation Assay in rat cortical cells for Synapse Count, Mundy Lab (AID 2284218). Put shortly:
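Endpoint: synapses/neuron by HCI (synaptophysin puncta on MAP2-labelled neurites, Hoechst nuclei). Rat primary cortical cells, AraC DIV 5, dosed DIV 7, fixed DIV 12; DMSO negative control.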

The nature of assay [14]: CCTE_Mundy_HCI_Cortical_Synap_Neur_Matur_NeuriteCount: CCTE's Synaptogenesis and Neurite Maturation Assay in rat cortical cells for Neurite Count, Mundy Lab (AID 2284222). Put shortly: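 Chemical exposure runs DIV 7–12 in rat cortical cultures, glia suppressed by AraC at DIV 5; measurement is at DIV 12. Imaging-derived neurite counts are fitted against DMSO baseline.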

Assay [15] is described as follows: CCTE_Mundy_HCI_Cortical_Synap_Neur_Matur_CellBodySpotCount: CCTE's Synaptogenesis and Neurite Maturation Assay in rat cortical cells for Cell Body Spot Count, Mundy Lab (AID 2284223). The method, boiled down:
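Chemicals were applied to AraC-treated rat primary cortical cells at DIV 7 and measured at DIV 12. Fixed cells were labelled for MAP2, synaptophysin and nuclei, and high-content imaging gave cell body synaptophysin spot counts per neuron relative to DMSO.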

Assay [16] is described as follows: CCTE_Mundy_HCI_hNP1_Pro_ResponderAvgInten: CCTE's Proliferation Assay in human neuroprogenitor cells, Mundy Lab (AID 2284224; active = hit-call score of the fitted dose curve at least 0.9, where 1 is the maximum;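 note: human neural progenitor cells hNP1 derived from WA09 embryonic stem cells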). Put shortly:
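Proliferation read as average intensity of BrdU-positive cells, imaged at 26.25 h post-dosing: chemical exposure started after 40–44 h culture, BrdU during final 4 h, paraformaldehyde fixation. Positive-direction fit relative to DMSO.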

A short description of assay [17]: TAMU_PeakParms_SingleDonor1434_Chronotropy: Texas A&M University (TAMU) 1.5-hr Human Induced Pluripotent Stem Cell (iPSC)-derived Cardiomyocytes Calcium (Ca+2) Flux Assay for Cardiotoxicity: Chronotropy (changes in peak frequency) (AID 2284217). As to conditions: actives raise or lower the signal. The method, boiled down:
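Beat frequency of single-donor iPSC cardiomyocytes was recorded through a calcium-sensitive dye 1.5 hours after exposure to four concentrations up to 100 uM. An EC05 point of departure was derived.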

A short description of assay [18]: CCTE_Mundy_HCI_hN2_NOG_NeuriteCount: CCTE's Neurite Outgrowth Assay in human hN2 cells for Neurite Count, Mundy Lab (AID 2284219; active = hit-call score of the fitted dose curve at least 0.9, where 1 is the maximum). The method, boiled down: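 In this morphology assay, hNP1-derived neurons received test chemical 2 h post-plating and were fixed two days later in warm paraformaldehyde/sucrose containing Hoechst 33342. Neurites, labelled by rabbit anti-βIII-tubulin (1:800) and Alexa Fluor-488 (1:500), were counted automatically.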

Assay [19] in a line: CCTE_Mundy_HCI_hN2_NOG_NeuriteLength: CCTE's Neurite Outgrowth Assay in human hN2 cells for Neurite Length, Mundy Lab (AID 2284220; active = hit-call score of the fitted dose curve at least 0.9, where 1 is the maximum). The method, boiled down:
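Read-out is neurite length from high-content imaging of βIII-tubulin/Alexa Fluor-488-labelled neurons, referenced to DMSO controls.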

The record followed here is PubChem BioAssay (EPA / NIEHS).

“And” between values parts separate entries of the source, which are not always exact repeats. Equal entries are not always repeated. Results filed as inconclusive are left out. More than one record can exist for a structure, and the calls need not agree. The source made the active and inactive calls. Rule for the calls, unless noted: active = hit-call score of the fitted dose curve at least 0.9, where 1 is the maximum; inactive = score below 0.9.

As usually defined, the AC50 is the concentration giving half of the maximal activity seen. `CCCCCc1ccc(O)cc1`: the result in assay [1], in assay [3] and in [4] was inactive. The AC50 in assay [2] was 20 µM (active).

`CC(C)c1c(C(=O)Nc2ccccc2)c(-c2ccccc2)c(-c2ccc(F)cc2)n1CC[C@@H](O)C[C@@H](O)CC(=O)O`: the call in assay [5], in [6] and in assay [16] was inactive. Also, the AC50 was 6.94 µM (active) in [7]; 0.779 µM (active) in [8]; 0.158 µM (active) in [9]; 0.145 µM (active) in assay [10]; 2.82 µM (active) in assay [11]; 3.05 µM (active) in [12]. Moreover, the AC50 in assay [13] was 3.58 µM (active); in assay [14] it was 3.35 µM (active); in assay [15], 4.68 µM (active).

With `OCC(F)(F)C(F)(F)C(F)(F)C(F)(F)C(F)(F)C(F)(F)C(F)(F)C(F)(F)C(F)(F)C(F)(F)C(F)(F)F`, the compound was called inactive in [16], in assay [1], in assay [2], in assay [3] and in assay [4]. Also, the AC50 in assay [1] is 0.0655 µM (active); in [4] it was 0.0554 µM (active).

Consider `O=C(O)CCC(F)(F)C(F)(F)C(F)(F)C(F)(F)C(F)(F)C(F)(F)F`, for which the AC50 in assay [1] is 23.6 µM (active); in [2], 14 µM (active) and 36.7 µM (active). Moreover, the outcome in [1], in [2], in assay [3] and in assay [4] was inactive.

Turning to `CCCCC(CC)C(=O)OCCOCCOCCOCCOC(=O)C(CC)CCCC` (stereo not given), the outcome in assay [1] and in assay [4] was inactive. Besides, the figures for the AC50 in assay [2] and in assay [3] were 25.2 µM (active) and 0.016 µM (active), respectively.

As for `O=C(O)CCC(F)(F)C(F)(F)C(F)(F)C(F)(F)C(F)(F)F`, the result in [1], in assay [2], in assay [3] and in assay [4] was inactive. The AC50 in assay [2] was 30 µM (active).

For the compound `O=P(O)(O)CCC(F)(F)C(F)(F)C(F)(F)C(F)(F)C(F)(F)C(F)(F)F`, in assay [1], the AC50 is 12.2 µM (active). Also, the outcome in assay [1], in assay [2], in [3] and in assay [4] was inactive.

On to `NC(=NCCCCCCN=C(N)/N=C(\N)Nc1ccc(Cl)cc1)/N=C(\N)Nc1ccc(Cl)cc1`, for which the AC50 in assay [1] is 13.7 µM (active); in [2], 2.87 µM (active); in assay [3] it was 8.83 µM (active); in [4], 4.09 µM (active).

For the compound `O=C1NS(=O)(=O)c2ccccc21`, the compound was classed as inactive in [5], in assay [6], in assay [7], in assay [9], in assay [10] and in assay [11]. For the same compound, the compound was called inactive in assay [12], in [17], in assay [13], in [18], in assay [19] and in [15]. In [16], the result was inactive.
